Results taken from the supplement of paper PMC10127200.
Counter-ions that a name gives are not always drawn.

Legend:
Assay in all cases: Euclidean distance of Cell Painting phenotypic profile (signed KS, 77 features) to DMSO centroid (dimensionless distance); 5 or 10 uM (library dependent); higher = stronger phenotypic change vs DMSO (phenoactivity)
Conditions in all cases: 48 h
786-O = tested on: 786-O
Procedure, shortened: (§1)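 Stained cells were imaged confocally at 20X with 9 fields per well, after 48 h of exposure to library compounds at 10 or 5 uM (set by library; 0.1% DMSO final). The cells were five cancer lines and a healthy fibroblast line. From the images, Harmony extracted 77 features, each expressed as a signed Kolmogorov-Smirnov statistic relative to same-plate vehicle wells. Phenoactivity is measured as Euclidean distance to the median vehicle profile, using plate-position-corrected, correlation-weighted profiles averaged across replicates at the top dose.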

A549 = tested on: A549
Procedure, shortened: as §1

DU145 = tested on: DU145
Procedure, shortened: as §1

FB = tested on: FB
Procedure, shortened: as §1

HEPG2 = tested on: HEPG2
Procedure, shortened: as §1

OVCAR4 = tested on: OVCAR4
Procedure, shortened: as §1

## c1cnc2cc3c(cc2n1)[C@@H]1CNC[C@H]3C1 [Varenicline Tartrate]
786-O
  Euclidean distance: 0.702
A549
  Euclidean distance: 0.985
DU145
  Euclidean distance: 0.786
FB
  Euclidean distance: 0.802
HEPG2
  Euclidean distance: 0.459
OVCAR4
  Euclidean distance: 1.05

## Nc1ncnc2c1c(-c1cnc3[nH]ccc3c1)nn2C1CCCC1
786-O
  Euclidean distance: 4.92
A549
  Euclidean distance: 5.03
DU145
  Euclidean distance: 4.39
FB
  Euclidean distance: 4.32
HEPG2
  Euclidean distance: 4.53
OVCAR4
  Euclidean distance: 3.29

## CC(C(=O)O)c1cccc(Oc2ccccc2)c1 (stereo not given) [Fenoprofen calcium hydrate]
786-O
  Euclidean distance: 1.27
A549
  Euclidean distance: 0.707
DU145
  Euclidean distance: 0.898
FB
  Euclidean distance: 0.869
HEPG2
  Euclidean distance: 0.486
OVCAR4
  Euclidean distance: 1.2

## COc1ccc(-c2ccc3ncc4c(c3c2)n(-c2ccc(N3CCNCC3)c(C(F)(F)F)c2)c(=O)n4C)cn1
786-O
  Euclidean distance: 6.24
A549
  Euclidean distance: 5.51
DU145
  Euclidean distance: 7.61
FB
  Euclidean distance: 6.11
HEPG2
  Euclidean distance: 5.69
OVCAR4
  Euclidean distance: 5.98

## CCN[C@@H]1C[C@H](N)[C@@H](O[C@H]2OC(CN)=CC[C@H]2N)[C@H](O)[C@H]1O[C@H]1OC[C@](C)(O)[C@H](NC)[C@H]1O [Netilmicin Sulfate]
786-O
  Euclidean distance: 1.12
A549
  Euclidean distance: 0.92
DU145
  Euclidean distance: 1.18
FB
  Euclidean distance: 0.946
HEPG2
  Euclidean distance: 0.625
OVCAR4
  Euclidean distance: 0.916

## CC12CC3CC(C)(C1)CC(N)(C3)C2 [Memantine HCl]
786-O
  Euclidean distance: 1.1
A549
  Euclidean distance: 0.654
DU145
  Euclidean distance: 1.66
FB
  Euclidean distance: 1.03
HEPG2
  Euclidean distance: 1.95
OVCAR4
  Euclidean distance: 1.51

## O=C1c2c(O)cc(O)cc2OC(c2ccc(O)c(O)c2)C1O (stereo not given) [Taxifolin (Dihydroquercetin)]
786-O
  Euclidean distance: 1.12
A549
  Euclidean distance: 0.542
DU145
  Euclidean distance: 1.09
FB
  Euclidean distance: 1.25
HEPG2
  Euclidean distance: 0.834
OVCAR4
  Euclidean distance: 0.517

## Clc1ccc(C(Cn2ccnc2)OCc2ccc(Sc3ccccc3)cc2)c(Cl)c1 (stereo not given) [Fenticonazole Nitrate]
786-O
  Euclidean distance: 1.13
A549
  Euclidean distance: 0.887
DU145
  Euclidean distance: 1.51
FB
  Euclidean distance: 1.21
HEPG2
  Euclidean distance: 2.16
OVCAR4
  Euclidean distance: 1.35

## CCCCC1=NC2(CCCC2)C(=O)N1Cc1ccc(-c2ccccc2-c2nnn[nH]2)cc1 [Irbesartan]
786-O
  Euclidean distance: 1.03
A549
  Euclidean distance: 0.928
DU145
  Euclidean distance: 0.351
FB
  Euclidean distance: 0.966
HEPG2
  Euclidean distance: 0.777
OVCAR4
  Euclidean distance: 1.79

## Cc1cc(Cl)ccc1OCCCC(=O)NO [Droxinostat]
786-O
  Euclidean distance: 1.32
A549
  Euclidean distance: 1.68
DU145
  Euclidean distance: 0.991
FB
  Euclidean distance: 1.3
HEPG2
  Euclidean distance: 1.07
OVCAR4
  Euclidean distance: 0.782

## CC(C)(O)c1cc(Nc2cc(Oc3cn(C4CC4)nc3C3CCOCC3)ccn2)ccn1
786-O
  Euclidean distance: 0.999
A549
  Euclidean distance: 0.879
DU145
  Euclidean distance: 1.32
FB
  Euclidean distance: 1.38
HEPG2
  Euclidean distance: 1.09
OVCAR4
  Euclidean distance: 1.36

## COCC(=O)Nc1c(I)c(C(=O)NCC(O)CO)c(I)c(C(=O)N(C)CC(O)CO)c1I (stereo not given) [Iopromide]
786-O
  Euclidean distance: 1.53
A549
  Euclidean distance: 0.999
DU145
  Euclidean distance: 0.749
FB
  Euclidean distance: 1.04
HEPG2
  Euclidean distance: 0.445
OVCAR4
  Euclidean distance: 1.07

## Nc1ncccc1-c1nc2ccc(-c3ccccc3)nc2n1-c1ccc(C2(N)CCC2)cc1 [Miransertib (ARQ 092) HCl]
786-O
  Euclidean distance: 4.75
A549
  Euclidean distance: 4.1
DU145
  Euclidean distance: 2.87
FB
  Euclidean distance: 4.17
HEPG2
  Euclidean distance: 4.52
OVCAR4
  Euclidean distance: 3.46

## CC(C)CCNc1ncccc1C(=O)N1CCN(Cc2ccccc2)CC1
786-O
  Euclidean distance: 0.757
A549
  Euclidean distance: 0.542
DU145
  Euclidean distance: 0.821
FB
  Euclidean distance: 0.894
HEPG2
  Euclidean distance: 0.864
OVCAR4
  Euclidean distance: 0.631

## Cc1c(N(C)C)c(=O)n(-c2ccccc2)n1C [Amidopyrine]
786-O
  Euclidean distance: 1.3
A549
  Euclidean distance: 0.92
DU145
  Euclidean distance: 0.804
FB
  Euclidean distance: 1.15
HEPG2
  Euclidean distance: 1.63
OVCAR4
  Euclidean distance: 1.17
